Reference: PubChem BioAssay AID1159580 (chemical genetic matrix, 2015)
“And” between values parts separate entries of the source, which are not always exact repeats. Identical values can stand only once. Out of some 5,500 compounds screened, about 2,000 (36%) were called active. Roughly 18% stayed inconclusive and do not appear here. No stated cut-off is given here; in the data, active means normalized growth mostly below about 0.91 (no sharp cut-off); inconclusive means no clear call, values can overlap the other calls; inactive means mostly above about 0.92. Some of the results follow.

Assay: chemical genetic growth profiling, strain panel (AID 1159580);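 further: tested at 20 µM; growth read once vehicle control cultures reached saturation at 30 °C; 1 = growth at the plate median or of vehicle wells; lower values mean less growth of the strain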
Conditions: S. cerevisiae deletion strains, growth OD

Measured: normalized growth

O=C(O)C1CC([C@@H]2CCCCN2)CN2CCCCC12 (some centres not stated)
inactive: locus YAL021C, strain ccr4, active compounds read low 1.02 | locus YAL026C, strain drs2, active compounds read low 0.967 | locus YAL030W, strain snc1, active compounds read low 0.972 | locus YBL061C, strain skt5, active compounds read low 0.985 | locus YBR009C, strain hhf1, active compounds read low 0.924 | locus YBR021W, strain FUR4, active compounds read low 1.08 | locus YBR023C, strain chs3, active compounds read low 1.01 | locus YBR171W, strain sec66, active compounds read low 0.974 | locus YBR229C, strain ROT2, active compounds read low 1.01 | locus YBR231C, strain swc5, active compounds read low 0.981 | locus YBR279W, strain paf1, active compounds read low 0.995 | locus YCL011C, strain gbp2, active compounds read low 0.953 | locus YCL016C, strain dcc1, active compounds read low 0.989 | locus YCL029C, strain bik1, active compounds read low 0.969 | locus YCL061C, strain MRC1, active compounds read low 0.983 | locus YCL069W, strain vba3, active compounds read low 0.969 | locus YCR088W, strain abp1, active compounds read low 0.987 | locus YDL005C, strain med2, active compounds read low 0.972 | locus YDL035C, strain GPR1, active compounds read low 1.01 | locus YDL040C, strain nat1, active compounds read low 0.981 | locus YDL074C, strain BRE1, active compounds read low 1.04 | locus YDL101C, strain DUN1, active compounds read low 1.03 | locus YDL134C, strain PPH21, active compounds read low 1.1 | locus YDL185W, strain tfp1, active compounds read low 0.968 | locus YDL192W, strain arf1, active compounds read low 0.967 | locus YDR001C, strain nth1, active compounds read low 0.97 | locus YDR069C, strain doa4, active compounds read low 0.97 | locus YDR101C, strain arx1, active compounds read low 0.984 | locus YDR137W, strain rgp1, active compounds read low 0.978 | locus YDR159W, strain sac3, active compounds read low 0.958 | locus YDR162C, strain NBP2, active compounds read low 1.08 | locus YDR195W, strain ref2 0.924 | locus YDR297W, strain sur2, active compounds read low 0.984 | locus YDR318W, strain mcm21, active compounds read low 0.98 | locus YDR334W, strain swr1, active compounds read low 0.963 | locus YDR335W, strain msn5, active compounds read low 0.983 | locus YDR388W, active compounds read low 0.986 | locus YDR392W, strain spt3, active compounds read low 0.902 | locus YDR502C, strain sam2, active compounds read low 0.993 | locus YEL003W, strain gim4, active compounds read low 0.98 | locus YEL037C, strain rad23, active compounds read low 0.987 | locus YEL061C, strain CIN8 (second series), active compounds read low 0.97 | locus YEL061C, strain CIN8, active compounds read low 1.01 | locus YER015W, strain faa2, active compounds read low 0.997 | locus YER016W, strain bim1, active compounds read low 0.993 | locus YER110C, active compounds read low 0.992 | locus YER111C, strain swi4, active compounds read low 0.965 | locus YER155C, strain BEM2 (second series), active compounds read low 0.968 | locus YER155C, strain BEM2, active compounds read low 1.01 | locus YER167W, strain BCK2, active compounds read low 1.02 | locus YFR010W, strain ubp6, active compounds read low 0.969 | locus YGL078C, strain dbp3, active compounds read low 0.993 | locus YGL086W, strain mad1, active compounds read low 1.03 | locus YGL167C, strain pmr1, active compounds read low 0.957 | locus YGL173C, strain kem1, active compounds read low 0.979 | locus YGL227W, strain vid30, active compounds read low 0.959 | locus YGL240W, strain doc1, active compounds read low 0.959 | locus YGL248W, strain PDE1, active compounds read low 1.04 | locus YGL253W, strain hxk2, active compounds read low 0.999 | locus YGR078C, strain PAC10, active compounds read low 1.06 | locus YGR135W, strain pre9, active compounds read low 0.979 | locus YGR229C, strain SMI1, active compounds read low 1.08 | locus YGR252W, strain gcn5, active compounds read low 1.05 | locus YHR013C, strain ard1, active compounds read low 0.93 | locus YHR027C, strain rpn1, active compounds read low 0.971 | locus YHR030C, strain SLT2, active compounds read low 0.997 and 0.989 | locus YHR079C, strain IRE1 (second series), active compounds read low 0.998 | locus YHR079C, strain IRE1, active compounds read low 0.998 | locus YHR094C, strain hxt1, active compounds read low 0.978 | locus YHR129C, strain ARP1, active compounds read low 1.01 | locus YHR142W, strain chs7, active compounds read low 1.01 | locus YHR200W, strain rpn10, active compounds read low 0.968 | locus YIL066C, strain RNR3, active compounds read low 1.05 | locus YIL073C, strain SPO22, active compounds read low 0.984 | locus YIL125W, strain kgd1, active compounds read low 0.993 | locus YIR030C, strain dcg1, active compounds read low 0.985 | locus YJL092W, strain hpr5, active compounds read low 0.976 | locus YJL095W, strain BCK1 (second series), active compounds read low 1 | locus YJL095W, strain BCK1, active compounds read low 1.08 and 1.04 | locus YJL115W, strain asf1, active compounds read low 0.978 | locus YJL129C, strain trk1, active compounds read low 0.973 | locus YJL134W, strain LCB3, active compounds read low 1 | locus YJL154C, strain vps35, active compounds read low 0.986 | locus YJL164C, strain tpk1, active compounds read low 0.997 | locus YJL166W, strain qcr8, active compounds read low 0.995 | locus YJL168C, strain set2, active compounds read low 0.986 | locus YJL187C, strain SWE1 (second series), active compounds read low 1.04 | locus YJL187C, strain SWE1, active compounds read low 0.976 | locus YJR043C, strain POL32, active compounds read low 1.04 | locus YJR066W, strain TOR1, active compounds read low 0.941 | locus YJR075W, strain HOC1, active compounds read low 1.03 | locus YKL009W, strain mrt4, active compounds read low 0.968 | locus YKL068W, active compounds read low 0.99 | locus YKL085W, strain MDH1 (second series), active compounds read low 1.01 | locus YKL085W, strain MDH1, active compounds read low 1.01 | locus YKL160W, strain elf1, active compounds read low 1.01 | locus YKR001C, strain vps1, active compounds read low 1.02 | locus YKR026C, strain gcn3, active compounds read low 0.973 | locus YKR091W, strain srl3, active compounds read low 0.956 | locus YLL001W, strain dnm1, active compounds read low 1.01 | locus YLL026W, active compounds read low 0.999 | locus YLL041C, strain sdh2, active compounds read low 0.997 | locus YLR027C, strain aat2, active compounds read low 0.972 | locus YLR039C, strain RIC1, active compounds read low 1.01 | locus YLR058C, strain SHM2, active compounds read low 1.02 | locus YLR102C, strain apc9, active compounds read low 0.998 | locus YLR113W, strain HOG1, active compounds read low 1.02 | locus YLR221C, strain rsa3, active compounds read low 0.993 | locus YLR258W, strain gsy2, active compounds read low 0.982 | locus YLR262C, strain YPT6 (second series), active compounds read low 0.978 | locus YLR262C, strain YPT6, active compounds read low 1.04 | locus YLR268W, strain sec22, active compounds read low 1.02 | locus YLR320W, strain mms22, active compounds read low 0.984 | locus YLR330W, strain CHS5, active compounds read low 1 | locus YLR342W, strain FKS1 (second series), active compounds read low 1.07 | locus YLR342W, strain FKS1, active compounds read low 0.958 | locus YLR357W, strain rsc2, active compounds read low 0.963 | locus YLR370C, strain arc18, active compounds read low 0.957 | locus YLR371W, strain rom2, active compounds read low 0.945 | locus YLR384C, strain iki3, active compounds read low 0.988 | locus YLR418C, strain cdc73, active compounds read low 1.01 | locus YML016C, strain PPZ1, active compounds read low 1.02 | locus YML032C, strain rad52, active compounds read low 0.986 | locus YML120C, strain ndi1, active compounds read low 0.991 | locus YML124C, strain tub3, active compounds read low 0.978 | locus YMR058W, strain fet3, active compounds read low 0.968 | locus YMR078C, strain ctf18, active compounds read low 0.963 | locus YMR125W, strain sto1, active compounds read low 0.917 | locus YMR129W, active compounds read low 0.96 | locus YMR205C, strain PFK2, active compounds read low 0.931 | locus YMR223W, strain ubp8, active compounds read low 0.981 | locus YMR231W, strain pep5, active compounds read low 0.967 | locus YMR307W, strain GAS1, active compounds read low 1.13 | locus YNL067W, strain RPL9B, active compounds read low 1.05 | locus YNL071W, strain lat1, active compounds read low 0.987 | locus YNL153C, strain GIM3, active compounds read low 1.07 | locus YNL183C, strain NPR1, active compounds read low 0.97 | locus YNL209W, strain ssb2, active compounds read low 0.965 | locus YNL233W, strain BNI4, active compounds read low 1.06 | locus YNL248C, strain rpa49, active compounds read low 1.01 | locus YNL250W, strain rad50, active compounds read low 0.983 | locus YNL271C, strain bni1, active compounds read low 0.968 | locus YNL298W, strain CLA4, active compounds read low 0.972 | locus YNL307C, strain MCK1, active compounds read low 0.999 | locus YNL322C, strain KRE1 (second series), active compounds read low 0.971 | locus YNL322C, strain KRE1, active compounds read low 1.01 | locus YNR049C, strain mso1, active compounds read low 0.978 | locus YNR052C, strain pop2, active compounds read low 0.975 | locus YOL006C, strain TOP1, active compounds read low 1.08 | locus YOL012C, strain htz1 0.943 | locus YOL147C, strain pex11, active compounds read low 0.995 | locus YOR001W, strain rrp6, active compounds read low 1.03 | locus YOR061W, strain CKA2, active compounds read low 1.01 | locus YOR069W, strain VPS5, active compounds read low 1 | locus YOR070C, strain gyp1, active compounds read low 0.999 | locus YOR080W, strain dia2, active compounds read low 0.973 | locus YOR083W, strain WHI5, active compounds read low 1.02 | locus YOR106W, strain vam3, active compounds read low 1 | locus YOR136W, strain idh2, active compounds read low 1.01 | locus YOR144C, strain elg1, active compounds read low 0.996 | locus YOR184W, strain ser1, active compounds read low 1.01 | locus YOR231W, strain MKK1, active compounds read low 0.98 | locus YOR265W, strain rbl2, active compounds read low 0.946 | locus YOR270C, strain vph1, active compounds read low 0.989 | locus YOR290C, strain snf2, active compounds read low 0.917 | locus YOR316C, strain cot1, active compounds read low 0.971 | locus YPL051W, strain arl3, active compounds read low 1.01 | locus YPL055C, strain LGE1, active compounds read low 1.06 | locus YPL078C, strain atp4, active compounds read low 0.988 | locus YPL106C, strain sse1, active compounds read low 0.959 | locus YPL240C, strain hsp82, active compounds read low 0.977 | locus YPL256C, strain CLN2, active compounds read low 1.01 | locus YPR119W, strain clb2, active compounds read low 0.987 | locus YPR141C, strain kar3, active compounds read low 0.983 | locus YPR163C, strain tif3, active compounds read low 0.989 | locus YPR167C, strain met16, active compounds read low 0.975 | strain wtn01, active compounds read low 0.989
